Source: PubChem BioAssay (National Center for Advancing Translational Sciences (NCATS))
In the library only some 11% were active in any assay of this set; here they are far more common.
HPGD block = qHTS Assay for Inhibitors of HPGD (15-Hydroxyprostaglandin Dehydrogenase); 15-hydroxyprostaglandin dehydrogenase [NAD(+)] (Homo sapiens), P15428; purified HPGD, NADH fluorescence kinetic, PGE2 substrate; Potency, µM, actives largely listed as inhibitors; actives 4.3% (n = 150,000)
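NADH formation kinetics: reaction with 30 uM PGE2 and 1 mM NAD+ (final), 20 nM enzyme, Tris-HCl pH 8 with Tween 20, after 15 min compound preincubation at room temperature. Fluorescence change, last versus first of five reads.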
PNC assembly inh = High Content Assay for Compounds that inhibit the Assembly of the Perinucleolar Compartment. PC3M PTB-GFP, PNC prevalence imaging, 16 h; hits give low values. activity change (PNC), negative = inhibition, % at 10 µM. actives 3.1% (n = 140,000). AID 2417, 2010;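 active means readout at or below -70, meaning at least 70% loss of cells showing the perinucleolar compartment, a nuclear body marking cancer cells; inconclusive means readout between -30 and a set limit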
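PC3M cells stably expressing PTB-GFP, 750–1000 cells/well, treated 16 h at 37 °C with compound (23 nl of library stock), in duplicate. After paraformaldehyde fixation and Hoechst stain, imaged at 20x; PNC prevalence scored by image analysis.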
ALDH1A1 block = qHTS Assay for Inhibitors of Aldehyde Dehydrogenase 1 (ALDH1A1). Aldehyde dehydrogenase 1A1 (Homo sapiens), P00352. Purified ALDH1A1, NADH fluorescence, propionaldehyde substrate. Potency, µM (titrated, usually from 75.3 µM), actives largely listed as inhibitors. actives 7.3% (n = 220,000). AID 1030, 2008
Target sequence (P00352 whole entry, looked up): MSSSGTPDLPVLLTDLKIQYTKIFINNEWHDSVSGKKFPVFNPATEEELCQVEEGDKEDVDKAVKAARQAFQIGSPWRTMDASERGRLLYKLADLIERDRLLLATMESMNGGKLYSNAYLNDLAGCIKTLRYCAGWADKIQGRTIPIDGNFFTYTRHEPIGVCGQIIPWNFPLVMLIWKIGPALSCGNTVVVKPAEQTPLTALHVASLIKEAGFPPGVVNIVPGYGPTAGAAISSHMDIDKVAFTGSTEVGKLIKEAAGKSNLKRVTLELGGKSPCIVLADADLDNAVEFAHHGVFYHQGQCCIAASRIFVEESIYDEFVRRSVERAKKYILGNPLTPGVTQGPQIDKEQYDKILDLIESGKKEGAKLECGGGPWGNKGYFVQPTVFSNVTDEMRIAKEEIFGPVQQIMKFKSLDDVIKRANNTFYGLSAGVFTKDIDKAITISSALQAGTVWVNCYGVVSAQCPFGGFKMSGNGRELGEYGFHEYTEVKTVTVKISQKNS
Of the large screens only hits and unclear results are named; the others gave an inactive call; ! = not confirmed by another sample. Unless noted, the call rests on the fitted dose curve; in most records, active means well fitted inhibition curve with a large enough effect (not every such curve was filed as active); inconclusive means small, poorly fitted or top-dose-only effect, or another doubt; inactive means no such curve, though single readings can be large or run the other way.

COc1ccc(CN(C)CC(=O)Nc2sc3c(c2C#N)CCC3)cc1OC	ALDH1A1 block 14µM (no result: HPGD block, PNC assembly inh)
CCCCNC(=O)CCn1c(=O)c2ccccc2n(Cc2ccc(F)cc2)c1=O	none
COc1cccc(/C=C/C(=O)NCc2cn3cc(Cl)ccc3n2)c1OC	none (no result: HPGD block, PNC assembly inh)
CC1CCC(C(C)C)C(=O)C1 (stereo not drawn)	none (no result: PNC assembly inh)
Nc1cc(OC(=O)c2ccco2)nn1S(=O)(=O)c1ccc(F)cc1	ALDH1A1 block 14µM (no result: HPGD block)
CCc1ccc2c(-c3cccc(Cl)c3)nc(=O)n(CC)c2n1	ALDH1A1 block inconclusive (no result: PNC assembly inh)
Clc1cc(Cl)cc(C2=N[C@@H](Cc3ccccc3)CO2)c1	none (no result: PNC assembly inh)
O=c1c(O)c(-c2ccc(O)cc2)oc2cc(O)cc(O)c12	HPGD block 28.2µM! (no result: PNC assembly inh)
CN(C)c1ccc(/C=N\Nc2nc(-c3ccccc3)cc(=O)[nH]2)cc1	PNC assembly inh -118, ALDH1A1 block inconclusive
O=C(NC(=S)Nc1ccc(N2CCOCC2)cc1)c1cccc([N+](=O)[O-])c1	none
N#CCC(=O)NN=C1CCCCCCCCCCC1	ALDH1A1 block 3.2µM
O=C(C1CCCCC1)N1CC(=O)N2CCc3ccccc3[C@@H]2C1	ALDH1A1 block inconclusive (no result: PNC assembly inh)
O=C(NC1CCCCC1)c1ccc(S(=O)(=O)c2ccccc2)cc1	none (no result: HPGD block, PNC assembly inh)
CCN(CC)C(=O)CSc1nnc(CCN)o1	PNC assembly inh -82
CC(N)=NCCCC[C@@H](N)C(=O)O	none (no result: PNC assembly inh)
O=C(N/N=C/c1sc(=O)n(-c2ccccc2)c1Cl)c1ccccc1	ALDH1A1 block 16µM
Cc1nn(CC(=O)Nc2ccccn2)c(C)c1[N+](=O)[O-]	none
COc1ccc(N=C2SC(CC(=O)Nc3ccccc3)C(=O)N2CCN2CCOCC2)cc1 (stereo not drawn)	none (no result: HPGD block, PNC assembly inh)
COC(=O)C1=NNC2C(=O)N(c3ccc(C)cc3)C(=O)C12 (stereo not drawn)	none (no result: HPGD block, PNC assembly inh)
O=C(c1ccccc1)c1coc2ccc(O)c(CN3CCOCC3)c12	ALDH1A1 block inconclusive
O=C(c1ccccc1Sc1ccccc1[N+](=O)[O-])N1CCCCC1	none (no result: HPGD block, PNC assembly inh)
O=C(COc1ccc(Br)cc1Br)NC(=S)N1CCCc2ccccc21	ALDH1A1 block 11µM
NNC(=O)c1sc2cc(C(F)(F)F)cnc2c1-c1ccccn1	ALDH1A1 block 7.1µM (no result: HPGD block, PNC assembly inh)
O=C(O)C(O)C(O)(Cc1ccc(O)cc1)C(=O)O (stereo not drawn)	none (no result: PNC assembly inh)
Clc1ccccn1	none (no result: PNC assembly inh)
CCC(=O)Nc1cc(ON=C(C)C)cc([N+](=O)[O-])c1	none
COc1ccc(S(=O)(=O)N(C)CC(=O)Nc2ccc3c(c2)OCO3)cc1	PNC assembly inh inconclusive, ALDH1A1 block inconclusive
Cc1cccc(NC(=O)CCCn2c(=S)[nH]c3ccccc3c2=O)c1	none (no result: HPGD block, PNC assembly inh)
COc1cccc(/C=N/n2c(-c3cccs3)n[nH]c2=S)c1	HPGD block 2.2µM, ALDH1A1 block inconclusive
CC1Nc2nc(N(C)C)[nH]c(=O)c2NC1C (stereo not drawn)	HPGD block inconclusive, ALDH1A1 block inconclusive
CN(C)c1ccc(/C=C/C(O)=C2/C(=O)N(C)C3(C)CC2c2ccccc2O3)cc1 (stereo not drawn)	ALDH1A1 block 20µM
Nc1nc(SCC(=O)O)[nH]c(=O)c1N	none (no result: PNC assembly inh)
COCCNc1nc(-c2ccc(OC)cc2)c(-c2ccc(OC)cc2)s1	ALDH1A1 block 28.2µM (no result: HPGD block, PNC assembly inh)
C/C(=N\NS(=O)(=O)c1ccc(C)c([N+](=O)[O-])c1)c1cc2ccccc2o1	ALDH1A1 block inconclusive
COC(=O)[C@@H](NC(=O)NC1CCCc2ccccc21)C(C)C (stereo partly drawn)	none
CC(C)(C)OC(=O)CC[C@@H](C(=O)N1CCN(C(=O)OC(C)(C)C)CC1)n1cc(C(Cc2ccc(O)cc2)NC(=O)OC(C)(C)C)nn1 (stereo partly drawn)	none (no result: HPGD block, PNC assembly inh)
FCCCOc1ccc(CN2CCN(c3ccccc3F)CC2)cc1	none (no result: HPGD block, PNC assembly inh)
Cc1ccc(-c2nc3cnccn3c2Nc2ccc3c(c2)OCCO3)o1	PNC assembly inh inconclusive, ALDH1A1 block 13µM
COc1ccccc1N(CC(O)COc1ccccc1C)S(=O)(=O)c1ccccc1 (stereo not drawn)	PNC assembly inh inconclusive
O=C(N/N=C/c1ccccc1[N+](=O)[O-])C(=O)N1CCCC1	none (no result: HPGD block, PNC assembly inh)
c1ccc(Oc2nc(NC3CCCCC3)c3[nH]cnc3n2)cc1	ALDH1A1 block inconclusive (no result: PNC assembly inh)
O=C1OCC/C1=C\c1ccc2c(c1)OCO2	none (no result: HPGD block, PNC assembly inh)
Cc1nn(C)cc1CNC(=O)c1cccc(Br)c1	none
O=C(OCn1nnc2ccccc2c1=O)c1cc(-c2ccccc2)nc2ccccc12	HPGD block inconclusive, ALDH1A1 block inconclusive
COc1cc2c(cc1OC)/C(=C/C(=O)N1CCOCC1)NC(C)(C)C2	HPGD block inconclusive, ALDH1A1 block inconclusive
S=C(c1ccc2c(c1)OCO2)N1CCCCCC1	HPGD block inconclusive
CCCCOCC1CC(CC#CCN2CCCCC2)C(=O)O1 (stereo not drawn)	ALDH1A1 block 25µM (no result: HPGD block, PNC assembly inh)
CCCCCCC/C=C/C1=CC2(C)CC1(C)C(CCCCCCC)CC2=O (stereo not drawn)	none (no result: HPGD block, PNC assembly inh)
S=C(N/N=C/c1cccs1)NC1CC2CCC1C2 (stereo not drawn)	ALDH1A1 block 18µM (no result: HPGD block, PNC assembly inh)
Nc1nc(SCC(=O)N2CCc3ccccc3C2)[nH]c(=O)c1-c1ccccc1	ALDH1A1 block 22µM
CN1C(=O)CC(N2CCC(C(N)=O)CC2)C1=O (stereo not drawn)	none
